What all share (assay): NCI-60 one-dose screen, 48 h (100 = growth as untreated, 0 = no growth, -100 = all killed)
Conditions in all cases: 10 µM

For assay [1], the system named is HT29 colon.
The subject of assay [2] is SNB-75 CNS.
Assay [3] relates to SNB-19 CNS.
Assay [4] relates to U251 CNS.
Assay [5] relates to SK-MEL-5 melanoma.
The subject of assay [6] is UACC-62 melanoma.
The test system of assay [7] is LOX IMVI melanoma.
Assay [8] relates to SK-MEL-28 melanoma.
For assay [9], the system named is PC-3 prostate.

The panel holds about 83,000 compounds, 20% with a hit somewhere; the sample as a whole holds those more often.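 Treatment: one concentration, 48 hours, 96-well format. Scoring: percent growth, with anything below 10 considered active.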 Values without a mark were called inactive. Calls of active or inactive are those of the source.

As for `CCOC(=O)c1cocc1C(=O)O`, the growth in assay [1] is 110%; in assay [2] it was 83.3%; in assay [3] it was 107%; in assay [4] it was 103%; in assay [5], 104%; in assay [6], 116%. Besides, the growth in [7] was 103%; in assay [8] it was 104%.
With `O=C(CCCCCCC(=O)Nc1ccccc1)NO`, the growth is 7.15% (active) in assay [1]; 18% in assay [2]; -20.1% (active) in assay [4]; 10.4% in assay [9]; -54.4% (active) in assay [5]; -42.8% (active) in assay [6]. The growth is -3.4% (active) in assay [7] and 5.94% (active) in assay [8].
As to `CC(C)(C)OC(=O)N1CCc2c(sc3ncnc(N/N=C/c4cccc5ccccc45)c23)C1`, the growth is 26.2% in assay [1]; -3.28% (active) in assay [2]; 26.3% in assay [3]; 33.7% in assay [4]; 25.9% in [9]; -57.2% (active) in [5]. Besides, the values for the growth in assay [6], in assay [7] and in [8] were 0.0448% (active), 13.1% and 32.9%, respectively.
In the case of `COc1cc2c3c(n(C4CCNCC4)c(=O)c2cc1OC)-c1cc2c(cc1C3=O)OCO2`, the growth in [1] is -58.3% (active); in assay [2], -61.7% (active); in assay [3] it was -54.8% (active); in assay [4] it was -64.3% (active); in assay [5] it was -89.3% (active); in [6] it was -76.6% (active). The growth was -73.1% (active) in assay [7] and -5.66% (active) in assay [8].
Consider `Cc1ccc(C(SCC(N)C(=O)O)(c2ccc(C)cc2)c2ccc(C)cc2)cc1` (stereo unspecified), for which the growth in assay [1] was 14.1%; in assay [2], -6.9% (active); in assay [3], 30.4%; in assay [4] it was 25.4%; in assay [9] it was 11.2%; in assay [5] it was 16.5%. The results for the growth in assay [6], in [7] and in [8] were 30.7%, 40.6% and 56.6%, respectively.
Turning to `COc1ccc(-c2nn(-c3cccc(Cl)c3)cc2C=C(C#N)C#N)cc1`, the growth in [1] is -14.9% (active); in assay [2], 3.23% (active); in [3] it was 16.6%; in assay [9] it was 12.6%; in assay [5], 5.8% (active); in assay [6] it was 11.1%. Also, the growth in assay [7] is -66.5% (active); in assay [8], 17.2%.
For `CN(C)c1ccc(/C=N/NC(=O)c2ccccc2Nc2cccc(C(F)(F)F)c2)cc1`, the growth in assay [1] was 97.2%; in assay [2], 94.4%; in assay [3], 92.7%; in assay [4] it was 81.1%; in assay [9], 76.1%; in [5], 81.8%. Also, the growth in assay [6] is 86.3%; in [7], 65.3%; in assay [8], 91.2%.
As for `Cc1nn(-c2ccccc2)c2nc(Cl)c(C=O)c(-c3ccccc3)c12`, the growth in assay [1] is 56.7%; in [2] it was 106%; in assay [3], 95.6%; in assay [4], 92.8%; in assay [9], 77.4%; in [5], 87.1%. Moreover, the growth in assay [6] is 79.4%; in assay [7], 86.9%; in assay [8] it was 107%.
As to `CCC(CC)n1c(C)cc(=O)n1C(CC)CC`, the growth in assay [1] was 111%; in [2], 95.3%; in assay [4] it was 105%; in [9], 104%; in assay [5], 98.4%; in assay [6], 101%. For the same compound, the values for the growth in assay [7] and in assay [8] were 102% and 107%, respectively.
Consider `Nc1ccc(-c2cccs2)cc1NC(=O)c1ccc(CCCC(=O)Nc2ccc(C3CC3N)cc2)cc1` (stereo unspecified), for which the growth in assay [1] is 64.8%; in assay [2] it was 111%; in [4], 7.02% (active); in [5], 20%; in assay [6], 45.5%; in [7] it was 19%. For the same compound, the growth in [8] was 83.1%.
As for `CCC(=O)OC1CCC2C3CCC(=O)OC3C(C)(CCC(=O)O)CC12C` (stereo unspecified), the growth is 4.42% (active) in assay [1]; -1.91% (active) in assay [2]; 62.8% in [3]; 28.3% in assay [4]; 31.4% in assay [9]; -83.5% (active) in assay [5]. For the same compound, the growth was 45.9% in [6], 30.9% in [7] and 59.8% in assay [8].
On to `COc1ccc(-c2nn(-c3cccc(Cl)c3)cc2/C=C2\NC(=S)N(c3ccc(Cl)cc3)C2=O)cc1`, for which the growth in assay [1] is 9.73% (active); in assay [2], 0.109% (active); in [3], 63.2%; in assay [9] it was 42.5%; in assay [5] it was 24.2%; in assay [6], 3.65% (active). Besides, the growth in assay [7] is 1.65% (active); in assay [8], -33.5% (active).
As to `COc1ccc(C(c2ccc(OCCN(C)C)cc2)c2cc3ccccc3c3ccccc23)cc1` (stereo unspecified), the growth in assay [1] was -7.37% (active); in assay [2], 86.8%; in assay [3] it was 65%; in assay [4] it was 16.6%; in assay [9], 60.7%; in assay [5], 58.6%. Moreover, the figures for the growth in assay [6], in [7] and in assay [8] were -47.8% (active), -81% (active) and -77.8% (active), respectively.
For the compound `COc1cc(/C=C/c2cc(/C=C/c3ccc(O)c(OC)c3)n(C(=O)Nc3ccc(C)cc3)n2)ccc1O`, the growth in [1] is -22.4% (active); in assay [3], 20.3%; in assay [4], 6.19% (active); in assay [5], 1.16% (active); in assay [6], -0.493% (active); in assay [7] it was 1.89% (active). Besides, the growth in [8] is 13.2%.
Turning to `Cc1cc(CSc2ccccc2C(=O)N2CC=C(c3ccccc3)CC2)on1`, the growth in assay [1] was 84.2%; in [2], 90.3%; in [3], 104%; in assay [4], 98.7%; in assay [5], 97.5%; in assay [6] it was 90.4%. In addition, the growth was 92.1% in assay [7] and 98.1% in assay [8].
Take `CN1CCc2c(sc3nc4n(-c5ccc(Cl)cc5)c(=O)[nH]n4c(=O)c23)C1`: the growth in assay [1] was 86.4%; in assay [2], 95.2%; in assay [3] it was 109%; in [4], 98.7%; in assay [5] it was 110%; in assay [6], 111%. In addition, the growth was 92.5% in assay [7] and 111% in assay [8].
Regarding `CCN1CC(CCN2CCOCC2)C(C(c2ccccc2)c2ccccc2)C1=O` (stereo unspecified), the growth in assay [1] was 102%; in [2], 102%; in [3], 102%; in assay [4], 101%; in [9], 82.7%; in assay [5], 100%. Also, the growth was 94.8% in assay [6], 97.2% in assay [7] and 116% in [8].
